Measurements taken from PubChem BioAssay (Tox21).
Inconclusive results are not listed. Calls of active or inactive are those of the source. Unless noted, calls follow the shape of the dose curve; as a rule, active = well fitted curve in the direction sought with a large enough effect in the repeat runs; inconclusive = weak or mixed curves; inactive = no such curve, though single readings can be large; an effect the other way counts as inactive or inconclusive.

Legend:
[1] = qHTS assay for small molecule agonists of the p53 signaling pathway (AID 651631; calls by dose curve; also: nearly all actives have a fitted effect of over 15% in size)
Outline: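 p53RE-bla HCT-116 cells; compounds 16 h, 37 °C; LiveBLAzer B/G FRET substrate 2 h RT; fluorescence intensity read-out, qHTS format.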

[2] = qHTS assay for small molecules that induce genotoxicity in human embryonic kidney cells expressing luciferase-tagged ATAD5 (AID 651632); also: nearly all actives have a fitted effect of over 15% in size
Outline: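 Test compounds were delivered by pin tool onto HEK293T reporter cells (2,000/well) expressing ATAD5 fused to luciferase. After 16 hr at 37C, 5% CO2, Amplite was added for 30 min at room temperature and luminescence was measured.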

[3] = qHTS assay for small molecules that induce genotoxicity in human embryonic kidney cells expressing luciferase-tagged ATAD5 - cell viability (AID 651634; calls by dose curve; also: nearly all actives have a fitted effect of over 25% in size)
Outline: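 Quantitative high-throughput format. HEK293T cells expressing ATAD5 fused to luciferase were plated at 2,000 cells/well and treated 15.5 hr with compound versus DMSO. Viability was determined by fluorescent live-cell protease substrate, 30 min at 37C.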

[4] = qHTS assay for small molecule disruptors of the mitochondrial membrane potential - cell viability (AID 720634; calls by dose curve;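 also: human HepG2 liver cancer cells; series mostly up to about 83 µM; nearly all actives have a fitted effect of over 20% in size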)
Outline: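 Same-well counter-screen: following the MMP dye addition, CellTiter-Glo was added to 1 hr compound-treated HepG2 cells and luminescence read after 30 min at room temperature.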

[5] = qHTS assay for small molecule disruptors of the mitochondrial membrane potential (AID 720635)
Outline: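 HepG2 cells (2,000/well) attached overnight at 37C, then took compound for 1 hr at 37C, 5% CO2. Mito-MPS dye was added for 30 min; fluorescence was read at 490/535 nm (monomers) and 540/590 nm (aggregates).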

[6] = qHTS assay to test for compound auto fluorescence at 590 nm (red) in HepG2 cells (AID 720674)
Outline: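 Rose Bengal sodium served as the red fluorophore standard. HepG2 monolayers (overnight attachment, MEM with 10% FBS) were exposed to test compounds for 1 hr at 37 C and read at Ex 540/Em 590 nm.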

[7] = qHTS assay to test for compound auto fluorescence at 535 nm (green) in HepG2 cells (AID 720675)
[8] = qHTS assay to test for compound auto fluorescence at 460 nm (blue) in HEK293 cells (AID 720678)
Outline: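 HEK293, 2,000 cells/well, 10% dialyzed FBS; attach 4-5 hr 37C; pin compound or DMSO; o/n 37C/5% CO2; fluorescence 405/460 nm; triamterene-equivalent units.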

[9] = qHTS assay to test for compound auto fluorescence at 590 nm (red) in HEK293 cells (AID 720679)
Outline: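 Intensity at 540nm excitation and 590nm emission is reported as Rose Bengal sodium-equivalent autofluorescence. Measurements followed overnight exposure (37C, 5% CO2) of HEK293 cells, 2,000 per well, to 23 nL compound.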

[10] = qHTS assay to test for compound auto fluorescence at 460 nm (blue) in HEK293 cell free culture (AID 720681)
Outline: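 Test compounds were pinned into cell-free culture medium (DMEM with 10% FBS) and fluorescence was read directly at Ex/Em 405/460 nm. Signals were expressed as fluorescence equivalents of triamterene, with DMSO vehicle as control.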

[11] = qHTS assay to test for compound auto fluorescence at 535 nm (green) in HEK293 cell free culture (AID 720682)
Outline: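 Cell-free medium (DMEM, 10% FBS) receives compound or DMSO by pintool. Plate read directly at Ex 485/Em 535 nm. Signal converted to fluorescein equivalency.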

[12] = qHTS assay to test for compound auto fluorescence at 590 nm (red) in HEK293 cell free culture (AID 720683)
Outline: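 Tox21 10K library compounds were pinned into cell-free DMEM with 10% FBS and fluorescence was read at excitation 540 nm. Activity is expressed as Rose Bengal sodium equivalency.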

[13] = qHTS assay to test for compound auto fluorescence at 590 nm (red) in HepG2 cell free culture (AID 720684)
Outline: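 Ex 540 / Em 590 nm read of compound in cell-free MEM (10% FBS). Rose Bengal sodium reference.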

[14] = qHTS assay to test for compound auto fluorescence at 460 nm (blue) in HepG2 cell free culture (AID 720685)
Outline: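 Cell-free plates of MEM plus 10% FBS received 23 nL compound or DMSO vehicle; blue-channel (405/460 nm) intensity scored against triamterene as reference fluorophore.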

[15] = qHTS assay to test for compound auto fluorescence at 535 nm (green) in HepG2 cell free culture (AID 720686)
[16] = qHTS assay to test for compound auto fluorescence at 460 nm (blue) in HepG2 cells (AID 720687)
Outline: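 Cells (2,000/well in MEM with 10% FBS) attached overnight at 37 C, then were exposed to compound or DMSO for 1 hr at 37 C, 5% CO2. Fluorescence read at Ex/Em 405/460 nm, expressed as triamterene-equivalent signal.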

[17] = qHTS assay for identifying genotoxic compounds that show differential cytotoxicity against isogenic chicken DT40 cell lines with known DNA damage response pathways - wild type cell line (AID 743012); also: nearly all actives have a fitted effect of over 60% in size
Outline: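 300 wt DT40 cells/well; cpd (DMSO) pintool-transferred after ~0.5 h at 37 C/5% CO2; 40 h incubation; CellTiter-Glo added, 30 min RT; luminescence read.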

[18] = qHTS assay for identifying genotoxic compounds that show differential cytotoxicity against isogenic chicken DT40 cell lines with known DNA damage response pathways - Rad54/Ku70 mutant cell line (AID 743015); also: nearly all actives have a fitted effect of over 60% in size
[19] = qHTS assay to identify small molecule antagonists of the androgen receptor (AR) signaling pathway - cell viability counter screen (AID 743033; also: nearly all actives have a fitted effect of over 45% in size)
[20] = target: Androgen receptor (Homo sapiens) (UniProt P10275); test: qHTS assay to identify small molecule antagonists of the androgen receptor (AR) signaling pathway (AID 743035; active = well fitted inhibition curve with a large enough effect in the signal ratio in the repeat runs, not every such curve was filed as active; the % refers to the signal ratio)
Sequence of Androgen receptor (Homo sapiens) (P10275 whole entry, looked up): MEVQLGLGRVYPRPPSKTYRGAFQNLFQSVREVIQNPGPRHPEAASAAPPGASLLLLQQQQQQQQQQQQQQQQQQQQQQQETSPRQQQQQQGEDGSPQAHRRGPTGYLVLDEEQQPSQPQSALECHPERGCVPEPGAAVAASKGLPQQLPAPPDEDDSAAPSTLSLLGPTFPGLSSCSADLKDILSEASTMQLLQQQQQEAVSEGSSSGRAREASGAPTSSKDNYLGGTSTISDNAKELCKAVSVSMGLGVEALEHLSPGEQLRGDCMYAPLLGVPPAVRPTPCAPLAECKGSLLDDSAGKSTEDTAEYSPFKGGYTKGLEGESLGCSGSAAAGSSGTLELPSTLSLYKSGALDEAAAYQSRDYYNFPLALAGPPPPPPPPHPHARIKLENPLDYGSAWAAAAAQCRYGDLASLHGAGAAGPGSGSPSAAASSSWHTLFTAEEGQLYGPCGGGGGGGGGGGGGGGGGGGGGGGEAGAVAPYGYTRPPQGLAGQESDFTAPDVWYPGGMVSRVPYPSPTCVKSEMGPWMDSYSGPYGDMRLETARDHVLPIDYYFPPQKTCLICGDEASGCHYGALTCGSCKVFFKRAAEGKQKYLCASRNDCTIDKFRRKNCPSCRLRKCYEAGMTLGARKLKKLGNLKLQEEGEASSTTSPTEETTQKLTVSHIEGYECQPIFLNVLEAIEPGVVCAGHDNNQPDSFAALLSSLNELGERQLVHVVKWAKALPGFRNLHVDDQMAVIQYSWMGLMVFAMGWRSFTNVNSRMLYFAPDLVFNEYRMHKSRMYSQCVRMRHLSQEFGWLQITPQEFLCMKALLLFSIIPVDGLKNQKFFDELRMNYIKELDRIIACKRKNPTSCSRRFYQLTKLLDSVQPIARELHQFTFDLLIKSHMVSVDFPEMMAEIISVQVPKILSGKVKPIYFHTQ
Outline: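 In this cell-based reporter screen, compounds were tested in concentration series against R1881-activated HEK293 cells expressing beta-lactamase under UAS control; after 16 h at 37C, FRET substrate was added and fluorescence read 2 h later.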

[21] = target: Androgen receptor (Homo sapiens) (UniProt P10275); test: qHTS assay to identify small molecule agonists of the androgen receptor (AR) signaling pathway (AID 743036; active = well fitted activation curve with a large enough effect in the signal ratio in the repeat runs, with a control signal flat, not every such curve was filed as active; the % refers to the signal ratio)
Outline: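 AR-bla HEK293 cells, 2,000/well; 4 h preincubation 37C/5% CO2; compound (DMSO) 16 h at 37C; LiveBLAzer B/G FRET substrate 2 h RT; fluorescence intensity read-out.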

[22] = target: Androgen receptor (Homo sapiens) (UniProt P10275); test: qHTS assay to identify small molecule agonists of the androgen receptor (AR) signaling pathway using the MDA cell line (AID 743040; also: nearly all actives have a fitted effect of over 20% in size)
Outline: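 Cell-based luciferase reporter: MDA-kb2, MMTV promoter (AR + GR response elements). 16 h compound exposure at 37C; ONE-Glo, 30 min RT, luminescence.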

[23] = qHTS assay to identify small molecule antagonists of the androgen receptor (AR) signaling pathway using the MDA cell line - cell viability counter screen (AID 743041; also: nearly all actives have a fitted effect of over 45% in size)
Outline: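 In this qHTS counter assay, fluorescence intensity after CellTiter-Fluor addition indicated viability of MDA-kb2 AR-luc cells given compounds and R1881 for 16 h at 37C.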

[24] = target: Androgen receptor (Homo sapiens) (UniProt P10275); test: qHTS assay to identify small molecule antagonists of the androgen receptor (AR) signaling pathway using the MDA cell line (AID 743042; also: nearly all actives have a fitted effect of over 55% in size)
Outline: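 MDA-kb2 cells (human breast carcinoma, stably carrying an MMTV-luciferase reporter responsive to AR and GR) were plated at 3,000 cells/well and preincubated 5 hr at 37C, then given compound plus R1881 agonist for 16 h. ONE-Glo luminescence was read.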

[25] = qHTS assay to identify small molecule antagonists of the thyroid receptor (TR) signaling pathway - cell viability counter screen (AID 743064); also: nearly all actives have a fitted effect of over 50% in size
Outline: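 GH3.TRE-Luc cells, 4 h pre-plating; cpd + T3 1 nM final; 37 °C 23.5 h; CellTiter-Fluor 30 min; fluorescence read.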

[26] = qHTS assay to identify small molecule antagonists of the thyroid receptor (TR) signaling pathway (AID 743065); also: series mostly up to about 70 µM; nearly all actives have a fitted effect of over 55% in size
Outline: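 GH3.TRE-Luc rat pituitary cells carrying two TR response elements driving luciferase were plated for 4 h, given compound plus 1 nM T3 (final), and incubated 23.5 h at 37 C. ONE-Glo luminescence measured reporter inhibition; CellTiter-Fluor fluorescence tracked cytotoxicity.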

[27] = system: thyroid hormone receptor (rat, GH3 cells); test: qHTS assay to identify small molecule agonists of the thyroid receptor (TR) signaling pathway (AID 743066; calls by dose curve)
[28] = target: Estrogen receptor (Homo sapiens) (UniProt P03372); test: qHTS assay to identify small molecule antagonists of the estrogen receptor alpha (ER-alpha) signaling pathway (AID 743069; active = well fitted curve in the direction sought with a large enough effect in the signal ratio in the repeat runs, not every such curve was filed as active; the % refers to the signal ratio)
Sequence of Estrogen receptor (Homo sapiens) (P03372 whole entry, looked up): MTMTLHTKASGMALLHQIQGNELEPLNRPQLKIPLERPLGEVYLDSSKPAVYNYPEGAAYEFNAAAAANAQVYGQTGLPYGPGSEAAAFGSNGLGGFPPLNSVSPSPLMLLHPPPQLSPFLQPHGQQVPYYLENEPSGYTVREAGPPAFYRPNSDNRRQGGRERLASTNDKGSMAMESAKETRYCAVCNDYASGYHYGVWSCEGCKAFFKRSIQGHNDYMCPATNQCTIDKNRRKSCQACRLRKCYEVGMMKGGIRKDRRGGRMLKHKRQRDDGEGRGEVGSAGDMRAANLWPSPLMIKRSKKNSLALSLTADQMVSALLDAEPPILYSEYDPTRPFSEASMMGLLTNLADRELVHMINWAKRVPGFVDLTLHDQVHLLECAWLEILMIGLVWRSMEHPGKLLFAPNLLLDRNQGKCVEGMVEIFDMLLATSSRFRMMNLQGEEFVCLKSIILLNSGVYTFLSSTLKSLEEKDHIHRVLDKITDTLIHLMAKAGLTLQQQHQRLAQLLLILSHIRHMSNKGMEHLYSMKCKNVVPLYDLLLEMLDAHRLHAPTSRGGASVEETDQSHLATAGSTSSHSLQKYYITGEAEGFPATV
Outline: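 A 17beta-estradiol challenge was applied right after compound transfer to ER-alpha-UAS-bla HEK293 cells previously kept in charcoal-stripped serum. Plates stood 18 hr at 37C and 5% CO2; fluorescence was read following 2 hr FRET substrate loading at room temperature.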

[29] = qHTS assay to identify small molecule antagonists of the estrogen receptor alpha (ER-alpha) signaling pathway - cell viability counter screen (AID 743074; calls by dose curve;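 also: HEK293 cells carrying ER-alpha-UAS-bla reporter stimulated with 17beta-estradiol; nearly all actives have a fitted effect of over 45% in size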)
[30] = target: Estrogen receptor (Homo sapiens) (UniProt P03372); test: qHTS assay to identify small molecule agonists of the estrogen receptor alpha (ER-alpha) signaling pathway (AID 743075; calls by dose curve;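 also: HEK293 GripTite cells with ER-alpha and UAS-driven beta-lactamase reporter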)
[31] = target: Estrogen receptor (Homo sapiens) (UniProt P03372); test: qHTS assay to identify small molecule agonists of the estrogen receptor alpha (ER-alpha) signaling pathway using the BG1 cell line (AID 743079); also: nearly all actives have a fitted effect of over 20% in size
[32] = qHTS assay to identify small molecule antagonists of the estrogen receptor alpha (ER-alpha) signaling pathway using the BG1 cell line (AID 743080; calls by dose curve;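 also: BG1 cells stimulated with 17beta-estradiol alongside compound; series mostly up to about 70 µM; nearly all actives have a fitted effect of over 25% in size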)
Outline: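 BG1Luc4E2, endogenous ER-alpha, 4xERE-luc; 5 d charcoal-stripped FBS, phenol red free; 24 h plating; cpd + 17beta-estradiol 21.5 h, 37 C/5% CO2; CellTiter-Fluor viability 30 min, then ONE-Glo luciferase 30 min RT.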

[33] = qHTS assay to identify small molecule antagonists of the estrogen receptor alpha (ER-alpha) signaling pathway using the BG1 cell line - cell viability counter screen (AID 743081);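 also: compound given together with 17beta-estradiol as the ER stimulus; series mostly up to about 70 µM; nearly all actives have a fitted effect of over 45% in size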
Aromatase (Homo sapiens) = Aromatase (Homo sapiens) (UniProt P11511); test: qHTS assay to identify aromatase inhibitors (AID 743083); also: series mostly up to about 70 µM; nearly all actives have a fitted effect of over 55% in size
Sequence of Aromatase (Homo sapiens) (P11511 whole entry, looked up): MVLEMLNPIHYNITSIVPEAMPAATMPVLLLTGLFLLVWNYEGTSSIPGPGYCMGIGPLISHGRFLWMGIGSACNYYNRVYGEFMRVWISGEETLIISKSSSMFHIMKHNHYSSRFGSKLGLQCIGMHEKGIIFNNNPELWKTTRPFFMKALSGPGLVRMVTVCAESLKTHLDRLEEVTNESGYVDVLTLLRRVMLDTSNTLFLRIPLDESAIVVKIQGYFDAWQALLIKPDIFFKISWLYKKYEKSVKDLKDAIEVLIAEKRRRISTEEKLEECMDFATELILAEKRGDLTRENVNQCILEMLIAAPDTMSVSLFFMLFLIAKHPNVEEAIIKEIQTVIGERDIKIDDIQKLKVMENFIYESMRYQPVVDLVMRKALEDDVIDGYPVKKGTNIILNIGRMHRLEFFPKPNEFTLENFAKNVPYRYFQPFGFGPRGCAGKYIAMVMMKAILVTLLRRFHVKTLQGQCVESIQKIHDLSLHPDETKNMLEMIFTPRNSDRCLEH

[34] = qHTS assay to identify aromatase inhibitors - cell viability counter screen (AID 743084);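 also: cells stimulated with testosterone during compound exposure; nearly all actives have a fitted effect of over 55% in size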
[35] = target: Aryl hydrocarbon receptor (Homo sapiens) (UniProt P35869); test: qHTS assay to identify small molecule that activate the aryl hydrocarbon receptor (AhR) signaling pathway (AID 743085);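 also: HG2L7.5c1 human HepG2 liver cells with stably integrated DRE-driven firefly reporter; series mostly up to about 70 µM; nearly all actives have a fitted effect of over 15% in size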
Sequence of Aryl hydrocarbon receptor (Homo sapiens) (P35869 whole entry, looked up): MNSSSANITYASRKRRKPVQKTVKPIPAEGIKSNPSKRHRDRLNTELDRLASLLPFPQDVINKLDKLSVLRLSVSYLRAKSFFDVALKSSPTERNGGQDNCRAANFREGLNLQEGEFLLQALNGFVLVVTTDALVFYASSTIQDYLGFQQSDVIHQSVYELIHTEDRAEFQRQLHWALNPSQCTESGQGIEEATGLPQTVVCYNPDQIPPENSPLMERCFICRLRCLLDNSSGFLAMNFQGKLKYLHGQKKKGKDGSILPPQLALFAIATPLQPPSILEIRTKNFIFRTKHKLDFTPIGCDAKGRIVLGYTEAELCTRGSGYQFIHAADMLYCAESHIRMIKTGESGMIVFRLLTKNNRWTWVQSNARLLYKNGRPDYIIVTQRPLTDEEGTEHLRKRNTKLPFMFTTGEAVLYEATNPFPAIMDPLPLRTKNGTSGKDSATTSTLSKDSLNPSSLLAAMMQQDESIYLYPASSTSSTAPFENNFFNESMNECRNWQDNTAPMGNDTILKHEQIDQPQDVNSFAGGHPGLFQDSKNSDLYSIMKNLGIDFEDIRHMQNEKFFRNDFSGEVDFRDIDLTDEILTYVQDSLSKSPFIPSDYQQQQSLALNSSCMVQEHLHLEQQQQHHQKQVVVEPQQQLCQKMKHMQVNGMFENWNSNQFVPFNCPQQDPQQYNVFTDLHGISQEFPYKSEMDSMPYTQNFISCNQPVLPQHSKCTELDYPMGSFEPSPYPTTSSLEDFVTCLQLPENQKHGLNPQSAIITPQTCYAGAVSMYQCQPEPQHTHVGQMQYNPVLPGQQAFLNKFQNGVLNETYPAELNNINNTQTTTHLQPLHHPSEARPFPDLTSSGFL
Outline: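 Luminescence read-out: ONE-Glo reagent, 30 min at room temperature, in HG2L7.5c1 HepG2 reporter cells treated 24 h at 37C. Viability was measured beforehand by CellTiter-Fluor fluorescence after 30 min at 37C.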

[36] = qHTS assay to identify small molecule that activate the aryl hydrocarbon receptor (AhR) signaling pathway - cell viability counter screen (AID 743086)
Outline: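 HepG2-AhR-luc (HG2L7.5c1) cells, 4000/well, were preincubated 5 h at 37C, exposed to compound in qHTS format for 24 hr at 37C, then given CellTiter-Fluor for 30 min; viability was read as fluorescence in the reporter wells.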

[37] = qHTS assay for small molecule agonists of the p53 signaling pathway - cell viability (AID 651633; calls by dose curve;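 also: p53RE-bla HCT reporter cells with a stable beta-lactamase p53 reporter; series mostly up to about 83 µM; nearly all actives have a fitted effect of over 30% in size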)
Outline: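 p53RE-bla cells, seeded at 4,000 per well and rested 5 h at 37 C/5% CO2, received compounds in DMSO for 16 h at 37 C. CellTiter-Glo was then added, and luminescence was read after 30 min at room temperature to gauge cytotoxicity.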

[38] = qHTS assay to test for compound auto fluorescence at 535 nm (green) in HEK293 cells (AID 720680)
[39] = qHTS assay to identify small molecule antagonists of the glucocorticoid receptor (GR) signaling pathway - cell viability counter screen (AID 720693); also: nearly all actives have a fitted effect of over 55% in size
[40] = qHTS assay for identifying genotoxic compounds that show differential cytotoxicity against isogenic chicken DT40 cell lines with known DNA damage response pathways - Rev3 mutant cell line (AID 743014); also: nearly all actives have a fitted effect of over 55% in size
[41] = target: Acetylcholinesterase (Homo sapiens) (UniProt P22303); test: Acetylcholinesterase (AChE) small molecule antagonists: enzyme-based qHTS assay (AID 1347397; calls by dose curve; also: nearly all actives have a fitted effect of over 55% in size); conditions: Potency: AChE enzyme activity inhibition; outcome: AChE enzyme activity inhibition
Sequence of Acetylcholinesterase (Homo sapiens) (P22303 whole entry, looked up): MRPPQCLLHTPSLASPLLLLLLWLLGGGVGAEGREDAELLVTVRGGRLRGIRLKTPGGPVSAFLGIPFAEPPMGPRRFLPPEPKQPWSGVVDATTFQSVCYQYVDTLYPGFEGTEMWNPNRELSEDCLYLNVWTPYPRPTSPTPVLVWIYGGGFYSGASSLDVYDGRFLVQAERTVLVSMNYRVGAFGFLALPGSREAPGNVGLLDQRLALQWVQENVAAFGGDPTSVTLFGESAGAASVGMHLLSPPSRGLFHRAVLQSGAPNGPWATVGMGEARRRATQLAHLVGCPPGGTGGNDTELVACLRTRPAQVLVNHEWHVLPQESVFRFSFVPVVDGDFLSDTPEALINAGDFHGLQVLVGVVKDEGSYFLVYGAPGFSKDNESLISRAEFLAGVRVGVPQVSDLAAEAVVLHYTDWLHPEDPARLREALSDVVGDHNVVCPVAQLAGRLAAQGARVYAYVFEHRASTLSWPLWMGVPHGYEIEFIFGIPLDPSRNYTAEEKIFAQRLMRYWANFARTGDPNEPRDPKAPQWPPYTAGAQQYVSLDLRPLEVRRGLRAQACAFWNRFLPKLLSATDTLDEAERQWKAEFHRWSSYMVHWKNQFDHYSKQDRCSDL
Outline: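 Compound or DMSO vehicle was pin-transferred onto recombinant human AChE (50 mU/mL as dispensed) and left 30 min at room temperature. Acetylthiocholine with DTNB then started the reaction, read colorimetrically 10 min later.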

[42] = target: Acetylcholinesterase (Homo sapiens) (UniProt P22303); test: Acetylcholinesterase (AChE) small molecule antagonists: enzyme-based qHTS assay with human liver microsomes (AID 1347399; calls by dose curve; also: nearly all actives have a fitted effect of over 60% in size); conditions: Potency: qHTS inhibition; outcome: qHTS inhibition
Outline: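 Recombinant human AChE (50 mU/mL in the enzyme mix) and human liver microsomes (0.25 mg/mL final) were preincubated with compound and NADPH (0.25 mg/mL final) for 30 min at 37 C. Acetylthiocholine/DTNB was then added; thiocholine was read colorimetrically after 10 min at room temperature.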

Measured: Potency

COC(=O)[C@H]1[C@@H](OC(=O)c2ccccc2)C[C@@H]2CC[C@H]1N2C
not listed: [37] | [38] | [39] | [40] | [41] | [42]
inactive: all other assays above

CNC(C)Cc1ccccc1 (stereo not given)
not listed: [20] | [21] | [22] | [24] | [25] | [28] | [30] | [31] | [32] | [35] | [41] | [42]
inactive: all other assays above

CCCCCC/C(C=O)=C\c1ccccc1
inactive: [41] | [42]
